Assay outcomes: PubChem, National Center for Advancing Translational Sciences (NCATS)
Many of the other results were omitted from the sample, so hits are more common in it than they were.
Cruzain Triton = cruzain (T. cruzi) inhibition with detergent; purified cruzain, Z-FR-AMC fluorescence, 0.01% Triton; Potency, µM, usual class: inhibitors; 0.43% of 200,000 active; AID 1478; active means well fitted curve in the direction sought with a large enough effect; inconclusive means small, poorly fitted or top-dose-only effect, or another doubt; inactive means no such curve, though single readings can be large; an effect the other way counts as inactive or inconclusive; further: nearly all actives have a fitted effect of over 40% in size
Target sequence (P25779 123-467 limits assumed): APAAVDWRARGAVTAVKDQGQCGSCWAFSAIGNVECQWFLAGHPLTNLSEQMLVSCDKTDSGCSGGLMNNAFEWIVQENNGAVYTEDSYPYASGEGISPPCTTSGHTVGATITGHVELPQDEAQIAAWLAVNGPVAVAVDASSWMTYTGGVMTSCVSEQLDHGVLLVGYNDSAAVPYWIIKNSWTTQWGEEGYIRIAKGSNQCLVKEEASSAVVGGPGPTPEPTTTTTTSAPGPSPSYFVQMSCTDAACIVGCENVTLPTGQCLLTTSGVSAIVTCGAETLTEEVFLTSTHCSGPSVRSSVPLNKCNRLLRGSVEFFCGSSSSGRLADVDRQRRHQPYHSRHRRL
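Sodium acetate buffer (100 mM, pH 5.5) containing 5 mM DTT and 0.01% Triton X-100 hosted 1.5 nM cruzain and test compound for 15 min at room temperature. Cleavage of 2 uM Z-FR-AMC was then tracked by fluorescence.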
Cruzain inh noDet = cruzain (T. cruzi) inhibition without detergent. P25779. purified cruzain, Z-FR-AMC fluorescence, no detergent. Potency, µM, usual class: inhibitors. 2.3% of 200,000 active. AID 1476; active means well fitted curve in the direction sought with a large enough effect; inconclusive means small, poorly fitted or top-dose-only effect, or another doubt; inactive means no such curve, though single readings can be large; an effect the other way counts as inactive or inconclusive; further: nearly all actives have a fitted effect of over 40% in size
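Detergent-free condition (0.00005% Triton X-100) in acetate buffer pH 5.5 with DTT. 1.5 nM enzyme and compound were pre-mixed 15 min, then 2 uM Z-FR-AMC substrate added; reaction progress from fluorescence change between first and third reads (60 s).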
NS1 inh = blocks influenza NS1 protein function; Potency, µM (series often up to 46.1 µM); 0.4% of 270,000 active; AID 2326; further: actives are rising curves; nearly all actives have a fitted effect of over 50% in size
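S. cerevisiae expressing influenza A NS1, grown in glucose, washed, then diluted 1:100 into pH 6.0 -URA galactose medium with 23 nl compound. Growth recovery read as OD600; NS1-free strain serves as control.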
Flu NS1 inh = influenza NS1 function inhibition validation; 1,400 tested, under 10 active; AID 492980; shares compounds with NS1 inh; activity change, negative = inhibition, % at 32.9 µM; influenza NS1 function cell assay, 15-point titration
Flu PR8 replic = reduces influenza A/PR/8/34 replication in MDCK cells | shares compounds with NS1 inh | MDCK infected influenza A/PR/8/34, virus titer TCID50; hits give low values | virus titer (log TCID50), log10 TCID50 at 5 µM | 30% of 95 active | AID 504647; call rule not given here
A number is an active result; - = inactive; ? = inconclusive; . = no result shown. Unless noted, the call rests on the fitted dose curve.

SMILES	Cruzain Triton	Cruzain inh noDet	NS1 inh	Flu NS1 inh	others
CN(C)c1nc(N2CCCCC2)nc(N2CCCCC2)n1	.	.	-	.
Cc1ccc(SCC(=O)Nc2ccc3c(c2)C(=O)N(C)C3=O)cc1	.	.	2.51µM	-
O=C(CSc1nc2ccccc2c(=O)n1-c1ccc(F)cc1F)Nc1ccc2c(c1)CCC2	-	?	13µM	-
CCOC(=O)C(Cc1ccccc1)c1ccnc2nc(N)nn12 (stereo unspecified)	.	.	-	.
CC(C1CC1)N(C(=O)NC1CCS(=O)(=O)C1)c1ccccc1 (stereo unspecified)	-	-	?	-
COc1ccc(NC(=O)Nc2cccs2)cc1OC	-	-	?	-
Cc1ncc([N+](=O)[O-])n1CCOC(=O)Nc1ccc(Cl)c(Cl)c1	-	-	?	-
CSC1=NCCN1C(=O)c1ccc2c(c1)OCO2	-	-	?	-
CCCCC1=CC2=CC(=O)C(C)(OC(=O)CC)C(=O)C2=CN1CCc1ccccn1 (stereo unspecified)	.	.	?	-
COc1cc(Nc2nc(SCc3ccc(Cl)cc3)nc3ccccc23)cc(OC)c1	-	?	.	.
CC1CC(=O)N(CC(=O)Nc2cccc(F)c2)c2ccccc2S1(=O)=O (stereo unspecified)	.	.	-	.
O=C(c1cc2ccccc2oc1=O)N(Cc1ccco1)C1CCS(=O)(=O)C1 (stereo unspecified)	-	-	8.91µM	-
O=[N+]([O-])c1ccccc1NCc1c(O)ccc2ccccc12	.	.	8.9µM	-
CCOC(=O)Cc1cc(=O)n(-c2nc3ccccc3s2)[nH]1	18µM	?	10µM	-
CN(N=O)c1ccc(O)c(O)c1	-	-	5.01µM	-
Cc1cc(C(=O)N/N=C/c2ccc([N+](=O)[O-])cc2)c(C)o1	.	.	-	.
N#C/C(=C\c1c[nH]c2ccccc12)C(=O)Nc1ncc(Cc2ccc(Cl)cc2Cl)s1	-	7.94µM	11.2µM	-
COc1cc(/C=C(\C#N)c2nc3ccc(C)cc3[nH]2)c([N+](=O)[O-])cc1OC	-	?	-	.
COc1ccc(N(CC(=O)NCCSC2CCCCC2)S(=O)(=O)c2ccccc2)c(OC)c1	.	.	4µM	-
CCOCCCNC(=O)C(NC(=O)CC1NC(=O)NC1=O)c1ccc(Cl)cc1 (stereo unspecified)	-	-	0.89µM	-
COc1ccc(Nc2oc(COc3ccc(OC)cc3)nc2C#N)cc1	-	-	-	.
O=C(COc1ccc(Cl)cc1)NNC(=S)NCc1ccccc1	.	.	5.62µM	?
C=CCNC(=O)C1CC(=O)N(c2ccc(OCC(=O)N3CCCC3)cc2)C1 (stereo unspecified)	.	.	-	.
O=C(Nc1cc(Cl)ccc1-n1cncn1)c1ccc([N+](=O)[O-])s1	.	.	-	.
COC(=O)NC(=S)Nc1ccc(Oc2ccc(Cl)cc2)c(Cl)c1	-	-	-	.
SMILES	Cruzain Triton	Cruzain inh noDet	NS1 inh	Flu NS1 inh	others
COc1ccc(-c2cc(-c3ccccc3)c(C#N)c(SCC(=O)Nc3ncc(C)s3)n2)cc1	-	?	-	.
COc1cc(/C=C2/C(=O)N(c3ccc(C(=O)O)cc3)N=C2C)cc(OC)c1O	.	.	-	.
COc1nc(Oc2ccc(C(=O)O)cc2)nc(Oc2ccc(C(=O)O)cc2)n1	-	-	-	.
COc1ccc(N2C(=O)CC(c3ccc([N+](=O)[O-])cc3)C2=O)cc1 (stereo unspecified)	.	.	-	.
COC(=O)c1c(NC(=O)COc2ccc(Cl)cc2)sc(C)c1C	-	-	.	.
CCOc1cc(-c2noc(CCC(=O)NCC3CCCO3)n2)ccc1OC (stereo unspecified)	.	.	-	.
COc1ccc(-c2csc(Nc3ccc(S(=O)(=O)Nc4cc(OC)nc(OC)n4)cc3)n2)cc1	-	-	13µM	-	Flu PR8 replic=-
C[C@]12C=CC(=O)C=C1CCC1C2=CC[C@]2(C)[C@@H](C(=O)CN3CCN(c4cc(N5CCCC5)nc(N5CCCC5)n4)CC3)CC[C@@H]12 (stereo partly specified)	-	?	35µM	?
O=C(CCN1C(=O)/C(=C/c2ccccc2)SC1=S)Nc1ccccn1	.	.	-	.
CCSc1nc(-c2cccc(Cl)c2)nc2c1Cc1c(CO)cnc(C)c1O2	-	-	.	.
CCOC(=O)CSc1nc2ccc(N3CCOCC3)cc2c(=O)n1Cc1ccccc1	-	?	1µM	-
CCCCNC(=O)NNC(=O)C1CC1(c1ccccc1)c1ccccc1 (stereo unspecified)	.	.	-	.
COc1ccc(N=C2S/C(=C\c3cc(C)n(C)c3C)C(=O)N2CC(C)C)cc1	-	-	7.1µM	-
CCN(CC)c1ccc2cc(-c3nc(-c4ccccc4F)no3)c(=O)oc2c1	-	-	.	.
OC(Cc1nc2ccccc2[nH]1)c1ccccc1Cl (stereo unspecified)	-	-	0.282µM	-
Cc1ccc(-n2c(SCC(=O)NNC(=S)Nc3ccccc3)nc3ccccc3c2=O)cc1	-	-	4.5µM	-
Cc1cc(NC(=O)c2ccc(Cl)cc2)n(CCC#N)n1	.	.	-	.
COc1ccc(NC(=O)CN(C)S(=O)(=O)c2ccc3c(c2)CC(C)N3C(C)=O)c(OC)c1 (stereo unspecified)	.	.	-	.
COc1ccc2nc(SCC(N)=O)[nH]c2c1	-	-	?	.
COC(=O)C1=Nc2ccccc2/C1=C\c1c(O)n(-c2ccc(Br)cc2)c(=O)[nH]c1=O	-	?	10µM	-
Cc1oc(-c2ccccc2)nc1CSc1nnc(C)n2c1cc1sccc12	-	-	.	.
Cc1ccc(OCC(=O)NCCNC(=O)c2ccc(C)nc2)cc1	.	.	-	.
CCOC(=O)c1c(-c2ccc(C)o2)csc1NC(=O)CN(C)CC(=O)Nc1ccc(C)cc1	-	-	-	.
O=C(N/N=C/c1ccc2c(c1)OCO2)c1cc(-c2ccc(F)cc2)nc2ccccc12	-	?	?	-
CCCCC1=CC2=C(c3ccco3)C(=O)C(C)(OC(=O)c3ccc(OC)cc3)C(=O)C2=CN1CCc1ccccn1 (stereo unspecified)	.	.	?	-
SMILES	Cruzain Triton	Cruzain inh noDet	NS1 inh	Flu NS1 inh	others
COC(=O)C1=CN(Cc2ccc(C)cc2)C=C(C(=O)OC)C1c1cc(OC)c(OC)c(OC)c1	.	.	-	.
COC(=O)c1nn(-c2ccccc2)c2nnc(Cc3ccc(C)cc3)c(=O)n12	-	-	-	.
CC1Oc2ccccc2N(CC(=O)N2CCCCC2)C1=O (stereo unspecified)	.	.	10µM	-
CCN(CC)C(=O)c1sc2nc(-c3cccs3)cc(-c3cccs3)c2c1N	.	.	-	.
COc1ccc(N=C2S/C(=C\c3ccco3)C(=O)N2CC(C)C)cc1	-	-	-	.
CCN(CCCNC(=O)c1cc2cc3ccc(OC)cc3nc2s1)c1cccc(C)c1	-	?	.	.
COc1cc2c(cc1OC)C1O[C@](c3ccsc3)(C2)Oc2cc(C)n(Cc3ccccc3)c(=O)c21	.	.	-	.
O=S(=O)(c1ccc(F)cc1)n1cnc2ccccc21	.	.	-	.
O=C(NC1=NCCS1)c1ccccc1Cl	.	.	-	.
CCc1nc2ccccc2n1CCCCOc1ccccc1C	-	-	.	.
COc1cccc(/C=N/NC(=O)c2cccc([N+](=O)[O-])c2)c1OS(=O)(=O)c1ccccc1	-	-	-	.
